In publication PMC4336329 (PLoS ONE, 2015):
In all, about 310,000 compounds went through this assay and about 14,000 (4.5%) showed an effect of 50% or more. The effect is printed as a negative number. Shown is part of a subset that was picked to be rich in strong results.

Molecular target: human ether-à-go-go-related gene (hERG) potassium channel (human, UniProt Q12809)
Experiment: primary screen, population patch clamp on CHO cells stably expressing hERG; higher = less effect of the substance
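Further: peak tail current of the secondary pulse compared with the same well before compound.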

human ether-à-go-go-related gene (hERG) potassium channel, sequence (Q12809 whole entry, looked up): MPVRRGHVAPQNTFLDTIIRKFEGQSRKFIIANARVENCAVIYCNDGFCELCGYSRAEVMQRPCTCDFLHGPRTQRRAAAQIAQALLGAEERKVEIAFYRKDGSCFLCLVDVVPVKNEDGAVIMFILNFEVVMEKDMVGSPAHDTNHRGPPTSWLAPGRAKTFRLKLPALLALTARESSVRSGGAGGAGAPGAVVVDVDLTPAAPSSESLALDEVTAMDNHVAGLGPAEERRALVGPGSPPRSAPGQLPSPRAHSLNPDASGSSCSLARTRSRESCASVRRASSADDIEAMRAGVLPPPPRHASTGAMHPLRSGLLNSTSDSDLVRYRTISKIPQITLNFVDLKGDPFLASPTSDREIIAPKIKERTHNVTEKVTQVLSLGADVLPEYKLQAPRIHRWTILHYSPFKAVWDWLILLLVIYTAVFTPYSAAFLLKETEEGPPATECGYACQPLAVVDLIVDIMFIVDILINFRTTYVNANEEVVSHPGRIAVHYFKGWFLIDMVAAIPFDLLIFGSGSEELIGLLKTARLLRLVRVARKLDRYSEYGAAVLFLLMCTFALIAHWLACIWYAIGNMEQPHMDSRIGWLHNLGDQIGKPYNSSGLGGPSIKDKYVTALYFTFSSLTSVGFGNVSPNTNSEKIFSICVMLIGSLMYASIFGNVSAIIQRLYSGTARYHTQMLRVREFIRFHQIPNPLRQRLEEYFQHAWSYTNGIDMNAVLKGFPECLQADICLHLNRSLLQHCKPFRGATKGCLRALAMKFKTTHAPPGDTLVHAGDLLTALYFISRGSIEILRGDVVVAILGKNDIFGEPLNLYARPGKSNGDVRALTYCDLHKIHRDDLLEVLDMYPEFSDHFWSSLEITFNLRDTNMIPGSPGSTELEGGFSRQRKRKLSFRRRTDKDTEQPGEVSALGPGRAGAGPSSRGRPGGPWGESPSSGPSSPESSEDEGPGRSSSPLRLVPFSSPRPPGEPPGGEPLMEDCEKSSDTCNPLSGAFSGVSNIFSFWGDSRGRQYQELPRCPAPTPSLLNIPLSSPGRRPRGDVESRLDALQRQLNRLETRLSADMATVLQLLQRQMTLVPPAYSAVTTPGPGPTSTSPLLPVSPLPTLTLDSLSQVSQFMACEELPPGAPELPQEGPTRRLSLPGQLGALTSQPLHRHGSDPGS

| SMILES | hERG current change (%, negative = inhibition) at 10uM [%] |
| --- | --- |
| CCOC(=O)C1(CC2CC2)CCN(Cc2ccc(O)c(Cl)c2)CC1 | -41.6 |
| COc1ccc(N(Cc2cc3ccccc3[nH]c2=O)S(=O)(=O)c2ccccc2)cc1 | 2.91 |
| Cn1c(=O)n(C)c2cc([N+](=O)[O-])c(N3CCN(C(=O)C(C)(C)C)CC3)cc21 | -8.56 |
| CCN(CC)CC#CCC(C)(c1ccccc1)c1ccccc1.Cl | -54.8 |
| COC(=O)C1=C(c2ccc(OC(F)(F)F)cc2)C[C@@H]2CC[C@H]1N2C(=O)NCCNC(C)=O | 2.65 |
| COc1ccc(CCNC(=O)C2CCN(S(=O)(=O)c3ccc(C)cc3)CC2)cc1 | 0.741 |
| CCOC(=O)C1CCN(S(=O)(=O)c2c(C)[nH]c(=O)[nH]c2=O)CC1 | -0.439 |
| O=C(NCc1ccccc1)c1onc(CSc2ccc(F)cc2)c1C(=O)NCCCN1CCOCC1 | -73.9 |
| COCCn1c(N)c(C(=O)NCC2CCCO2)c2nc3ccccc3nc21 (centres unmarked) | -7.66 |
| Cl.Nc1ncnc2nc[nH]c12 | 4.95 |
| CS(=O)(=O)c1ccc([C@@H](O)[C@@H](CF)NC(=O)C(Cl)Cl)cc1 | -5.39 |
| CC(=O)N1c2c(cc(Br)cc2S(=O)(=O)NCC2COc3ccccc3O2)CC1C (centres unmarked) | -44.5 |
| COC(=O)c1ccc(CNC(=O)COC(=O)Cc2ccsc2)cc1 | -6.64 |
| CC(=O)Nc1ccc(NC(=O)c2ccc(COc3ccccc3Br)o2)cc1 | 17.1 |
| COc1cc(CC(=O)OCC(=O)N2CC(C)CC(C)C2)cc(OC)c1OC (centres unmarked) | 30.9 |
| CCc1ccccc1NC(=O)N1C2CCCC1CC(NC(C)=O)C2 (centres unmarked) | 21.4 |
| Cc1nn(-c2ccccc2)c2nc(-c3ccncc3)cc(C(=O)NCc3ccco3)c12 | -66.6 |
| Cc1ccccc1CCNCc1cc2cccc(C)c2[nH]c1=O | -52.2 |
| CC(C)N(Cc1nc(-c2ccc(Cl)cc2)no1)Cc1nccn1C | -50.4 |
| Cc1ccc(CN2C3CCCC2CC(NC(=O)c2ccc(F)cc2)C3)cc1 (centres unmarked) | -74.1 |
| Cn1c(SCC(=O)Nc2nc3c(s2)CCCC3)nnc1-c1ccccc1 | -16.4 |
| CCCNC(=O)c1cccc(S(=O)(=O)N2CC3(C)CC2CC(C)(C)C3)c1 (centres unmarked) | -57.6 |
| COc1nc(-c2ccc(Cl)cc2)nnc1C | 2.25 |

| SMILES | hERG current change (%, negative = inhibition) at 10uM [%] |
| --- | --- |
| CNc1ccc(Br)cc(C(=O)/C=C/c2cccc(OC)c2)c1=O | -1.19 |
| O=[N+]([O-])c1ccccc1S(=O)(=O)N1CCN(C2CCN(Cc3ccccc3)CC2)CC1 | -51.9 |
| Cc1cccn2c(=O)c3cc(C(=O)NCc4ccco4)c(=N)n(CCOCCO)c3nc12 | -74.9 |
| Cc1nn(CCCC(=O)NC2CCC(C)CC2)c(=O)c2nn(-c3ccccc3)c(C)c12 (centres unmarked) | -5.97 |
| CCCN1CCC(=O)N([C@H](CSc2ccccc2)c2ccccc2)CC1 | -77.2 |
| O=S1(=O)N(Cc2ccccc2F)CCCN1Cc1c(F)cccc1Cl | 7.29 |
| CCOC(=O)CSc1nnc(CNc2ccc(Cl)cc2)n1-c1ccccc1 | 11.2 |
| COc1ccc(CNC(=O)CN2C(=O)CC(c3ccccc3)=Nc3ccccc32)cc1 | -8.66 |
| O=C(Cn1c(=O)cnc2ccccc21)Nc1cccc(S(=O)(=O)N2CCOCC2)c1 | -21 |
| CCOC(=O)COc1ccc(S(=O)(=O)N2CCN(c3ccc(F)cc3)CC2)cc1 | -60 |
| CCOc1ccccc1C(=O)NCCC(=O)O | 8.38 |
| C[C@@H]1O[C@@H](Oc2c(-c3cc(O)c(O)c(O)c3)oc3cc(O)cc(O)c3c2=O)[C@H](O)[C@H](O)[C@H]1O | 4 |
| Cn1ncc(Br)c1C(=O)N/N=C/c1cccc(OC2CSC2)c1 | -8.23 |
| CC1C/C(=C\c2cccnc2)C(=O)/C(=C/c2cccnc2)C1 (centres unmarked) | -63.1 |
| CC(C)N(CCn1c(SCC(=O)N2CC(=O)Nc3ccccc32)nc2ccccc2c1=O)C(C)C | -76.6 |
| COc1ccc(NC(=O)c2cc3ccccc3o2)cc1OC | -3.22 |
| Cc1ccc(C)c(S(=O)(=O)N2CCN(C(=O)c3ccc(OCc4c(C)noc4C)cc3)CC2)c1 | -21.9 |
| C/C=C/c1ccc(OCCCNCC(C)O)c(OC)c1 (centres unmarked) | -29.2 |
| Cc1nn(Cc2ccccc2)c(C)c1C(=O)NCc1ccccc1 | 6.55 |
| Cc1ccccc1NC(=O)CN1CCC(C(=O)c2ccc3c(c2)OCCO3)CC1 | -44.5 |
| CCc1c(C)sc2nc3c(C(=O)N4CCOCC4)cc(C(=O)c4ccccc4O)cn3c(=O)c12 | -10.7 |
| c1ccc(CCNc2ncnc3sccc23)nc1 | 26.8 |
| COc1ccc(C(=O)NCc2ccc(-c3nc4ccccc4s3)cc2)cc1 | 10.1 |

| SMILES | hERG current change (%, negative = inhibition) at 10uM [%] |
| --- | --- |
| Cc1ccc(CN2C3=NCCN3c3ccccc32)cc1.Cl | -68.3 |
| COCCN=c1scc(-c2cccs2)n1/N=C(\C)c1ccco1 | -2.51 |
| COc1ccc(N2C(=O)C3C(c4ccc(OC)cc4O)NC(Cc4ccccc4)(C(=O)O)C3C2=O)cc1 (centres unmarked) | 19.5 |
| Cc1ccc(C)c(OC(=O)C2CSC3(C)CCC(=O)N23)c1C (centres unmarked) | -7.46 |
| Cc1cc(=O)[nH]c(SCC(=O)N2CCCC(C)C2)n1 (centres unmarked) | 11.3 |
| O=C(CN1C(=O)C2CC=CCC2C1=O)NCC1COc2ccccc2O1 (centres unmarked) | 1.42 |
| Cc1cc(=O)oc2cc(OCC(=O)N3CCN(C(=O)C4COc5ccccc5O4)CC3)ccc12 (centres unmarked) | -53.6 |
| COc1ccc(/C=C/C(=O)N2CCCc3ccccc32)cc1 | -16.8 |
| O=C(NCc1ccc2c(c1)OCO2)C1CCN(Cc2cnn(-c3ccccc3)c2-n2cccc2)CC1 | -49.2 |
| O=C(Nc1ccc(Oc2ccccc2)nc1)C1CCN(Cc2ccco2)CC1 | -30.8 |
| CCCCN(C)CCCNC(=O)CCn1nc(-c2ccccc2)ccc1=O | -52.9 |
| COc1cccc(CC(=O)Nc2ccc3nc(C)sc3c2)c1 | 8.73 |
| CN(C)C1=NCCN1CCCC1CCCCC1 | -38.6 |
| O=C(CSc1nn(-c2ccc(F)cc2)c(=S)s1)NC(=O)NCc1ccco1 | 2.66 |
| CCCCC(=Nc1ccc(N)cc1)C1=C(O)C(C(=O)OC)C(C)(C)CC1=O (centres unmarked) | -1.62 |
| COc1ccccc1NS(=O)(=O)c1cccc(C(=O)NCC(c2ccccc2OC)N2CCCC2)c1 (centres unmarked) | -12.9 |
| CCOc1ccc(S(=O)(=O)Nc2ccc3c(c2)OCO3)cc1 | -14.9 |
| COc1ccc(OC)c(NC(=O)c2cc3ccccc3cc2OC)c1 | 2.44 |
| Cc1cccn2c(=O)nc(SCC(=O)NCc3ccco3)nc12 | 1.37 |
| COc1ccc(CSc2nncn2N)cc1Br | 4.98 |
| CCOC(=O)C1CCN(C(=O)c2ccc(OCC(=O)Nc3cccc(C(F)(F)F)c3)cc2)CC1 | -55.5 |
| Oc1c(C(c2cccs2)N2CCN(c3ccccc3)CC2)sc2ncnn12 (centres unmarked) | -33.6 |
| COc1ccc(NC(C)C(=O)Nc2cc(C(F)(F)F)ccc2N2CCOCC2)c(OC)c1 (centres unmarked) | -19.2 |

| SMILES | hERG current change (%, negative = inhibition) at 10uM [%] |
| --- | --- |
| O=C(NNC(=O)c1cccnc1)NC12CC3CC(CC(C3)C1)C2 | -2.41 |
| CSc1ccc(CN(C)C(=O)c2cc3ccccc3o2)cc1 | 21.2 |
| Cc1cccn2c(=O)c3cc(S(=O)(=O)c4ccc(F)cc4)c(=N)n(Cc4ccco4)c3nc12 | -34.8 |
| CC(=NCC1CCCO1)C1=C(O)CC(C)(C)CC1=O (centres unmarked) | -5.04 |
| COc1ccccc1COCC(O)CN(Cc1ccco1)Cc1ccccc1O (centres unmarked) | -27 |
| COCCn1c(SCC(=O)NC2CCCC2)nc2cccnc21 | 17.1 |
| COc1ccc(S(=O)(=O)N2CCN(Cc3c[nH]c4ccccc34)CC2)cc1 | -24.9 |
| Cc1ccc2c(CN3CCN(CCO)CC3)cc(=O)oc2c1 | -74.9 |
| O=C(Nc1cccc([N+](=O)[O-])c1)Nc1ccc2c(c1)OCCO2 | -1.17 |
| Cc1ccc2nccc(C(=O)N3CCCC(N4CCN(c5ccc(F)cc5)CC4)C3)c2c1 (centres unmarked) | -48.5 |
| COc1cc(C(F)(F)F)c(C(=O)N(C)Cc2cc(Cl)cc(Cl)c2)cn1 | -18.9 |
| COc1ccc(C(O)P(=O)(OCc2ccccc2)c2ccc(N(C)C)cc2)cc1 (centres unmarked) | 15.4 |
| C/C=C/c1ccccc1OCc1ccc(C(=O)O)o1 | 20 |
| CSc1nc(N)c(C(=O)Nc2ccc([N+](=O)[O-])cc2)s1 | -12.3 |
| CC1(C)Cc2nc3sc4c(N(CCO)CCO)ncnc4c3cc2CO1 | 3.56 |
| O=S1(=O)N=C(N2CCN(c3ccc(F)cc3)CC2)c2ccccc21 | -8.87 |
| COc1ccc(C(=O)NCCC2=CCCCC2)cc1OC | -3.21 |
| CCOC(=O)N1CCN(C(=O)CSCC(=O)Nc2nc(-c3ccccc3)cs2)CC1 | -50.5 |
| O=C1N=C(N2CCCC2)S/C1=C\c1cn[nH]c1-c1ccccc1 | -4.48 |
| O=C(c1ccc(Br)s1)N1CCCC1 | -5.86 |
| CCN(CC)C(=O)/C(=C\c1cccc([N+](=O)[O-])c1)NC(=O)c1ccco1 | -24 |
| COCC(C)NCc1cc(Br)ccc1OC.O=C(O)C(=O)O (centres unmarked) | 8.73 |
| CCC(C)c1ccc(OCCN2CCCC2)cc1 (centres unmarked) | -15.4 |
